The sample as a whole holds a higher share of hits than the screen did.
Tg IFNy HTS: T. gondii growth inhibition under IFN-gamma | Toxoplasma gondii growth in IFN-gamma-treated host cells; hits give low values | activity change, negative = inhibition, % (test concentration not listed) | hit rate 3.8% among 69,000 | AID 1259416; in the data active = activity change below about -70%, passing the limit was not always enough;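 also: host cells are HeLa cells infected with Toxoplasma gondii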
* marks the source's active call; other numbers are inactive results; ! = a repeat was not active.

SMILES | Tg IFNy HTS
COC(=O)[C@@H]1[C@@H](CO)[C@@H]2Cn3c(ccc(-c4ccncc4)c3=O)[C@@H]2N1Cc1ccccc1F | 5.2
CCC(=O)Nc1ccc(OCC(=O)N2CCCC3(CCNCC3)CC2)cc1 | -5.4
CCOc1ccc(C2c3[nH]c4ccccc4c3CCN2C(=O)c2cccnc2)cc1 (configuration not stated) | 54.8
COc1ccc(-c2nc(Nc3cc(C)ccc3C)c3ccccc3n2)cc1 | -5.8
C[C@H](CO)N1C[C@H](C)[C@@H](CN(C)Cc2ccccc2)Oc2c(NC(=O)Cc3cn(C)c4ccccc34)cccc2C1=O | -93.3*
CCc1cnc(N2C[C@@H]3CN(c4ncccn4)C[C@]3(C(=O)O)C2)nc1 | 20.7
C[C@@H]1CN([C@@H](C)CO)C(=O)c2cccc(NC(=O)Nc3ccc(F)cc3)c2O[C@H]1CN(C)S(=O)(=O)c1ccc(Cl)cc1 | -52.7
CNC(=O)CN1CCO[C@@H]2CN(Cc3nccs3)C[C@@H]21 | 251.3
COc1ccc(C)cc1-n1cnnc1CCc1c(C)n[nH]c1C | 2.0
Cc1ccc(Nc2nc(-c3nnc(-c4ccc(C)cc4)o3)nc3ccccc23)cc1 | 41.7
COc1ccc(S(=O)(=O)Nc2ccc3c(c2)C(=O)N([C@H](C)CO)C[C@H](C)[C@H](CN(C)Cc2ccc(C(F)(F)F)cc2)OCCCC[C@H](C)O3)cc1 | -110.9*
C[C@@H]1CN([C@H](C)CO)C(=O)Cc2cc(NC(=O)C3CCCCC3)ccc2O[C@@H]1CN(C)Cc1ccc(Cl)c(Cl)c1 | -42.6
CCN(CC)CCNC(=O)c1ccc(N)cc1 | 12.7
O=c1c(Cl)c(-n2cccn2)cnn1-c1ccc(Cl)cc1Cl | 56.0
N#Cc1ccc(-c2csc(COc3ccc4nonc4c3)n2)cc1 | 10.8
COC(=O)C1(Cc2ccccc2F)NC(=O)CC2CCC1N2Cc1ccccc1 (configuration not stated) | -77.3*
Cc1nnc(CN2CCCC2c2ccccn2)s1 (configuration not stated) | 2.6
COc1ccc(CNC(=O)c2nc(Nc3ccc(C)cc3)c3ccccc3n2)cc1 | -29.4
O=C(COc1ccc2c(c1)OCCO2)Nc1cccc(OCCN2CCOCC2)c1 | 44.7
CC(C)c1nnsc1CNC(=O)CC1C(=O)NCCN1C(C)C (configuration not stated) | 185.2
CCOc1ccc2[nH]c(=O)c(CN3CCCCC3c3nc(C)no3)cc2c1 (configuration not stated) | 2.0
Clc1ccc(-c2nc(NC3CCCC3)c3ccccc3n2)cc1 | 55.1
CCOc1ccccc1NC(=O)c1c(O)c2cccnc2n(-c2ccc(F)cc2)c1=O | 65.0
CC12CCC3c4ccc(OC(=O)c5ccccc5)cc4CCC3C1CCC2O (configuration not stated) | -52.7
O=C(c1ccc(F)cc1)N1CCc2c([nH]c3ccccc23)C1c1cccnc1 (configuration not stated) | -47.0
SMILES | Tg IFNy HTS
Cc1ccc2c(c1)C(=O)NC1(CCC(=O)N(CC(=O)Nc3nccs3)CC1)O2 (configuration not stated) | 13.3
C[C@@H]1CN([C@@H](C)CO)C(=O)c2cccc(NC(=O)c3nc4ccccc4s3)c2O[C@@H]1CN(C)C(=O)Nc1ccc2c(c1)OCO2 | -43.1
COc1ccc(-c2ccc([C@H]3[C@H](C#N)N(C(=O)NC(C)C)[C@H]3CO)cc2)cc1 | -54.8
Cc1nc(CN2CC(OCc3ccncc3)CN(Cc3ccc4c(c3)OCCO4)CC2=O)cs1 (configuration not stated) | -39.6
COc1ccc2cc1Oc1ccc(cc1)C[C@H]1c3cc(c(OC)cc3CCN1C)Oc1c(OC)c(OC)cc3c1[C@H](C2)N(C)CC3 | -71.4*!
COCCN1C(=O)CCc2cc(NS(=O)(=O)c3ccc(F)cc3F)ccc21 | 59.6
Clc1cccc(Cl)c1Cn1ccnc1 | 1.3
Cc1oc(C(C)C)cc1C(=O)N(C)Cc1ncc[nH]1 | -7.8
CC(=O)N1CCOC2(CCCN(C(=O)Cc3ccccc3)C2)C1 (configuration not stated) | -4.7
Cc1ccc(NC(=O)N2CCC(c3nc(C(=O)N4CCCC4)c(C)o3)CC2)c(Cl)c1 | 9.8
CN1C(=O)c2cc(NC(=O)c3cccc(F)c3)ccc2OC[C@@H]2O[C@H](CC(=O)NCc3ccccc3Cl)CC[C@H]21 | -21.8
CCCNC(=S)NC1CC2CCCC(C1)N2Cc1ccc(C)cc1 (configuration not stated) | -65.0
CS(=O)(=O)NCC1CCN(Cc2cccc3c2OC(F)(F)O3)C1 (configuration not stated) | -4.7
CCCCC[C@H](CC(=O)NO)C(=O)N[C@H](C(=O)N1CCC[C@H]1CO)C(C)C | -77.3*
